Among all 5,500 compounds or so, about 2,000 (36%) were called active. Roughly 18% stayed inconclusive and do not appear here. Cut-off read from the data, not from the text of the source: active = normalized growth mostly below about 0.91 (no sharp cut-off); inconclusive = no clear call, values can overlap the other calls; inactive = mostly above about 0.92. Some of the results follow.
Test: chemical genetic growth profiling, strain panel (AID 1159580);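 note: tested at 20 µM; growth read once vehicle control cultures reached saturation at 30 °C; 1 = growth at the plate median or of vehicle wells; lower values mean less growth of the strain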
Details: growth OD

Measured: normalized growth

CNC(=O)Oc1ccccc1OC(C)C
inactive: S. cerevisiae deletion strains, locus YJR043C, strain POL32, hits give low values 1.01 | S. cerevisiae deletion strains, locus YJR075W, strain HOC1, hits give low values 1.02 | S. cerevisiae deletion strains, locus YKL009W, strain mrt4, hits give low values 0.986 | S. cerevisiae deletion strains, locus YKL068W, hits give low values 0.991 | S. cerevisiae deletion strains, locus YKL085W, strain MDH1 (second series), hits give low values 0.982 | S. cerevisiae deletion strains, locus YKL085W, strain MDH1, hits give low values 0.982 | S. cerevisiae deletion strains, locus YKL160W, strain elf1, hits give low values 0.996 | S. cerevisiae deletion strains, locus YKL190W, strain CNB1, hits give low values 1.01 | S. cerevisiae deletion strains, locus YKR001C, strain vps1, hits give low values 0.99 | S. cerevisiae deletion strains, locus YKR026C, strain gcn3, hits give low values 0.993 | S. cerevisiae deletion strains, locus YKR091W, strain srl3, hits give low values 0.989 | S. cerevisiae deletion strains, locus YLL001W, strain dnm1, hits give low values 0.995 | S. cerevisiae deletion strains, locus YLL026W, hits give low values 0.986 | S. cerevisiae deletion strains, locus YLL041C, strain sdh2, hits give low values 0.994 | S. cerevisiae deletion strains, locus YLR027C, strain aat2, hits give low values 0.995 | S. cerevisiae deletion strains, locus YLR039C, strain RIC1, hits give low values 1.05 | S. cerevisiae deletion strains, locus YLR058C, strain SHM2, hits give low values 1.02 | S. cerevisiae deletion strains, locus YLR102C, strain apc9, hits give low values 0.988 | S. cerevisiae deletion strains, locus YLR221C, strain rsa3, hits give low values 0.986 | S. cerevisiae deletion strains, locus YLR258W, strain gsy2, hits give low values 0.984 | S. cerevisiae deletion strains, locus YLR262C, strain YPT6 (second series), hits give low values 1.01 | S. cerevisiae deletion strains, locus YLR262C, strain YPT6, hits give low values 1.06 | S. cerevisiae deletion strains, locus YLR268W, strain sec22, hits give low values 0.99 | S. cerevisiae deletion strains, locus YLR320W, strain mms22, hits give low values 0.987 | S. cerevisiae deletion strains, locus YLR330W, strain CHS5, hits give low values 1.02 | S. cerevisiae deletion strains, locus YLR342W, strain FKS1 (second series), hits give low values 1 | S. cerevisiae deletion strains, locus YLR342W, strain FKS1, hits give low values 0.99 | S. cerevisiae deletion strains, locus YLR357W, strain rsc2, hits give low values 0.953 | S. cerevisiae deletion strains, locus YLR370C, strain arc18, hits give low values 0.992 | S. cerevisiae deletion strains, locus YLR371W, strain rom2, hits give low values 0.987 | S. cerevisiae deletion strains, locus YLR384C, strain iki3, hits give low values 0.99 | S. cerevisiae deletion strains, locus YLR418C, strain cdc73, hits give low values 0.97 | S. cerevisiae deletion strains, locus YML016C, strain PPZ1, hits give low values 1.03 | S. cerevisiae deletion strains, locus YML032C, strain rad52, hits give low values 0.989 | S. cerevisiae deletion strains, locus YML120C, strain ndi1, hits give low values 0.986 | S. cerevisiae deletion strains, locus YML124C, strain tub3, hits give low values 0.991 | S. cerevisiae deletion strains, locus YMR058W, strain fet3, hits give low values 0.989 | S. cerevisiae deletion strains, locus YMR078C, strain ctf18, hits give low values 0.985 | S. cerevisiae deletion strains, locus YMR125W, strain sto1, hits give low values 0.957 | S. cerevisiae deletion strains, locus YMR129W, hits give low values 0.995 | S. cerevisiae deletion strains, locus YMR205C, strain PFK2, hits give low values 0.984 | S. cerevisiae deletion strains, locus YMR223W, strain ubp8, hits give low values 0.986 | S. cerevisiae deletion strains, locus YMR231W, strain pep5, hits give low values 0.988 | S. cerevisiae deletion strains, locus YMR263W, strain SAP30, hits give low values 1.03 | S. cerevisiae deletion strains, locus YMR307W, strain GAS1, hits give low values 0.988 | S. cerevisiae deletion strains, locus YNL067W, strain RPL9B, hits give low values 1.03 | S. cerevisiae deletion strains, locus YNL071W, strain lat1, hits give low values 1 | S. cerevisiae deletion strains, locus YNL128W, strain TEP1, hits give low values 1.02 | S. cerevisiae deletion strains, locus YNL153C, strain GIM3, hits give low values 1.02 | S. cerevisiae deletion strains, locus YNL209W, strain ssb2, hits give low values 0.994 | S. cerevisiae deletion strains, locus YNL233W, strain BNI4, hits give low values 0.982 | S. cerevisiae deletion strains, locus YNL248C, strain rpa49, hits give low values 0.979 | S. cerevisiae deletion strains, locus YNL250W, strain rad50, hits give low values 0.979 | S. cerevisiae deletion strains, locus YNL271C, strain bni1, hits give low values 0.968 | S. cerevisiae deletion strains, locus YNL298W, strain CLA4, hits give low values 0.98 | S. cerevisiae deletion strains, locus YNL307C, strain MCK1, hits give low values 0.992 | S. cerevisiae deletion strains, locus YNL322C, strain KRE1 (second series), hits give low values 0.98 | S. cerevisiae deletion strains, locus YNL322C, strain KRE1, hits give low values 1.01 | S. cerevisiae deletion strains, locus YNR049C, strain mso1, hits give low values 0.989 | S. cerevisiae deletion strains, locus YNR052C, strain pop2, hits give low values 0.986 | S. cerevisiae deletion strains, locus YOL006C, strain TOP1, hits give low values 1.06 | S. cerevisiae deletion strains, locus YOL012C, strain htz1 0.953 | S. cerevisiae deletion strains, locus YOL147C, strain pex11, hits give low values 0.993 | S. cerevisiae deletion strains, locus YOR001W, strain rrp6, hits give low values 0.998 | S. cerevisiae deletion strains, locus YOR061W, strain CKA2, hits give low values 1.01 | S. cerevisiae deletion strains, locus YOR069W, strain VPS5, hits give low values 1.01 | S. cerevisiae deletion strains, locus YOR070C, strain gyp1, hits give low values 0.986 | S. cerevisiae deletion strains, locus YOR080W, strain dia2, hits give low values 0.963 | S. cerevisiae deletion strains, locus YOR083W, strain WHI5, hits give low values 0.995 | S. cerevisiae deletion strains, locus YOR106W, strain vam3, hits give low values 0.991 | S. cerevisiae deletion strains, locus YOR136W, strain idh2, hits give low values 0.992 | S. cerevisiae deletion strains, locus YOR144C, strain elg1, hits give low values 0.995 | S. cerevisiae deletion strains, locus YOR184W, strain ser1, hits give low values 0.991 | S. cerevisiae deletion strains, locus YOR265W, strain rbl2, hits give low values 0.985 | S. cerevisiae deletion strains, locus YOR270C, strain vph1, hits give low values 1 | S. cerevisiae deletion strains, locus YOR290C, strain snf2, hits give low values 1 | S. cerevisiae deletion strains, locus YOR316C, strain cot1, hits give low values 0.992 | S. cerevisiae deletion strains, locus YPL051W, strain arl3, hits give low values 0.995 | S. cerevisiae deletion strains, locus YPL055C, strain LGE1, hits give low values 1.03 | S. cerevisiae deletion strains, locus YPL078C, strain atp4, hits give low values 0.998 | S. cerevisiae deletion strains, locus YPL106C, strain sse1, hits give low values 0.98 | S. cerevisiae deletion strains, locus YPL240C, strain hsp82, hits give low values 1 | S. cerevisiae deletion strains, locus YPL241C, strain CIN2, hits give low values 1.01 | S. cerevisiae deletion strains, locus YPR119W, strain clb2, hits give low values 0.994 | S. cerevisiae deletion strains, locus YPR141C, strain kar3, hits give low values 0.978 | S. cerevisiae deletion strains, locus YPR163C, strain tif3, hits give low values 0.987 | S. cerevisiae deletion strains, locus YPR167C, strain met16, hits give low values 0.989 | S. cerevisiae deletion strains, strain wtn01, hits give low values 0.984 | S. cerevisiae strains, strain wild type, hits give low values 1.01
